This is part of a sample that, as a whole, favours compounds with a hit. Of some 79,000 tested, about 15% had one in any assay. Active and inactive are the calls of the source. Cut-off read from the data, not from the text of the source: active = growth inhibition above about 70%; inactive = the rest.
Tests used:
[1] = NCI Yeast Anticancer Drug Screen. Data for the rad52 strain (AID 147);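 note: 0% = growth of vehicle-treated control cultures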; conditions: S. cerevisiae rad52 mutant growth inhibition, stronger effect = higher value
Outline: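 The repair-mutant yeast strain was incubated with compounds, then growth was read and inhibition derived relative to vehicle.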

[2] = NCI Yeast Anticancer Drug Screen. Data for the wt1 strain (AID 149);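 note: 0% = growth of vehicle-treated wt1 cultures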; conditions: S. cerevisiae wt1 strain (SPY 50644) growth inhibition, stronger effect = higher value
Outline: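 Yeast wt1 strain exposed to compounds; growth inhibition measured relative to vehicle-treated controls.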

[3] = NCI Yeast Anticancer Drug Screen. Data for the rad50EPP+ strain (AID 151);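 note: 0% = growth of vehicle-treated control cultures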; conditions: S. cerevisiae rad50 mutant strain, stronger effect = higher value
Outline: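 Vehicle-normalised growth inhibition; rad50EPP+ yeast strain, altered in DNA damage repair, compound-treated.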

[4] = NCI Yeast Anticancer Drug Screen. Data for the mgt1 strain (AID 153); conditions: S. cerevisiae mgt1 mutant growth inhibition, stronger effect = higher value
Outline: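 Vehicle-normalized growth inhibition is determined in mgt1 yeast, a strain selected for a defined alteration in DNA repair or cell cycle control.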

[5] = NCI Yeast Anticancer Drug Screen. Data for the rad50 strain (AID 155);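 note: 0% = growth of vehicle-only cultures of the same strain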; conditions: S. cerevisiae rad50 strain growth inhibition, stronger effect = higher value
Outline: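 Yeast carrying a defined DNA repair defect were exposed to test compounds, and growth was compared with vehicle-treated controls to give percent inhibition.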

[6] = NCI Yeast Anticancer Drug Screen. Data for the mec2-1 strain (AID 157); conditions: S. cerevisiae mec2-1 strain, stronger effect = higher value
Outline: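 Mutant yeast (mec2-1) grown with compound; growth inhibition relative to vehicle control reported.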

[7] = NCI Yeast Anticancer Drug Screen. Data for the rad14 strain (AID 159);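 note: 0% = growth of vehicle-treated control cultures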; conditions: S. cerevisiae rad14 strain growth inhibition, stronger effect = higher value
Outline: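 Yeast cells carrying a defined DNA-repair defect were exposed to compounds, and growth inhibition was calculated relative to vehicle-treated control cultures.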

[8] = NCI Yeast Anticancer Drug Screen. Data for the sgs1 mgt1 strain (AID 161);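 note: 0% = growth of cultures given vehicle only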; conditions: S. cerevisiae sgs1 mgt1 strain, stronger effect = higher value
Outline: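 Percent growth inhibition was derived by comparing compound-exposed mutant yeast with vehicle-exposed cultures. The strain carries alterations in DNA damage repair.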

[9] = NCI Yeast Anticancer Drug Screen. Data for the CLN2oe strain (AID 163);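 note: 0% = growth of vehicle-only control cultures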; conditions: S. cerevisiae CLN2oe strain, stronger effect = higher value
Outline: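 Compounds are applied to yeast harbouring a defined cell-cycle control change; reduced growth compared with vehicle-treated controls gives the value.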

[10] = NCI Yeast Anticancer Drug Screen. Data for the cln2 rad14 strain (AID 165);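 note: 0% = growth equal to vehicle treated cultures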; conditions: S. cerevisiae cln2 rad14 strain, stronger effect = higher value
Outline: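 Readout is yeast growth inhibition versus vehicle-treated controls, using a strain with cln2 and rad14 alterations exposed to compound.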

[11] = NCI Yeast Anticancer Drug Screen. Data for the bub3 strain (AID 167); conditions: S. cerevisiae bub3 mutant strain, stronger effect = higher value
Outline: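 Compounds were applied to a genetically altered yeast strain carrying a cell-cycle control defect. Growth inhibition was scored against vehicle-treated controls.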

[12] = NCI Yeast Anticancer Drug Screen. Data for the wt2 strain (AID 169);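 note: 0% = growth of vehicle-treated yeast cultures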; conditions: S. cerevisiae wt2 strain growth inhibition, stronger effect = higher value
Outline: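 Against vehicle-treated controls, the growth of yeast exposed to each compound was compared, and the inhibition was recorded.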

[13] = NCI Yeast Anticancer Drug Screen. Data for the mlh1 strain (AID 171);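 note: 0% = growth of vehicle-treated control cultures of the same strain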; conditions: S. cerevisiae mlh1 strain growth inhibition, stronger effect = higher value
Outline: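 Measured: yeast growth. Reference: vehicle-treated controls. Organism: strain with a defined alteration affecting DNA damage repair or cell cycle control, treated with compound.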

[14] = NCI Yeast Anticancer Drug Screen. Data for the sgs1 strain (AID 173);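 note: 0% = growth of vehicle-only control cultures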; conditions: S. cerevisiae sgs1 mutant, stronger effect = higher value
Outline: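 Each compound was added to cultures of the altered yeast strain. Growth was recorded, and inhibition was derived by comparison with vehicle controls.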

[15] = NCI Yeast Anticancer Drug Screen. Data for the mlh1 rad18 strain (AID 175); conditions: S. cerevisiae mlh1 rad18 strain growth inhibition, stronger effect = higher value
Outline: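 Genetically defined yeast (DNA repair-deficient) exposed to compounds; growth inhibition determined relative to vehicle.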

[16] = NCI Yeast Anticancer Drug Screen. Data for the rad18 strain (AID 177); conditions: S. cerevisiae rad18 mutant growth inhibition, stronger effect = higher value
Outline: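 Vehicle-treated cultures served as the baseline for scoring compound-induced growth inhibition in DNA-repair-mutant yeast.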

[17] = at 5.0 µM (retest, dose inferred, filed as 0.5)
[18] = at 50.0 µM (retest, dose inferred, filed as 5.0)

Measured: growth inhibition

CC1=NN(C(=O)CC(=O)NC(=O)/C=C\c2ccccc2)C(=O)C1N=Nc1ccc([N+](=O)[O-])cc1 (stereo unspecified)
active: [1]; at 33.0 µM 75% | [1]; at 100.0 µM 72% | [5]; at 33.0 µM 73% | [5]; [18] 87% | [5]; at 100.0 µM 71% | [6]; at 50.0 µM 77.5% | [11]; at 50.0 µM 79.5% | [14]; at 33.0 µM 77% | [14]; at 100.0 µM 74% | [15]; at 50.0 µM 76.6% | [16]; at 11.0 µM 77% | [16]; at 33.0 µM 83% | [16]; at 100.0 µM 82%
inactive: [1]; at 1.2 µM -1% | [1]; at 3.7 µM 3% | [1]; at 11.0 µM 56% | [2]; at 1.2 µM 2% | [2]; at 3.7 µM 4% | [2]; at 11.0 µM 20% | [2]; at 33.0 µM 35% | [2]; at 100.0 µM 34% | [3]; at 1.2 µM 19% | [3]; at 3.7 µM 42% | [3]; at 11.0 µM 62% | [3]; at 33.0 µM 64% | [3]; at 100.0 µM 60% | [4]; at 1.2 µM 1% | [4]; at 3.7 µM 9% | [4]; at 11.0 µM 32% | [4]; at 33.0 µM 51% | [4]; at 100.0 µM 55% | [5]; at 1.2 µM -7% | [5]; at 3.7 µM -10% | [5]; [17] -1% | [5]; at 11.0 µM 38% | [5]; at 50.0 µM 59.1% | [6]; at 1.2 µM 3% | [6]; at 3.7 µM 8% | [6]; [17] -13% | [6]; at 11.0 µM 26% | [6]; at 33.0 µM 49% | [6]; [18] 35% | [6]; at 100.0 µM 43% | [7]; at 1.2 µM 1% | [7]; at 3.7 µM 5% | [7]; at 11.0 µM 21% | [7]; at 33.0 µM 41% | [7]; at 100.0 µM 46% | [8]; [17] -1% | [8]; [18] 54% | [8]; at 50.0 µM 65.3% | [9]; at 1.2 µM 6% | [9]; at 3.7 µM 9% | [9]; at 11.0 µM 20% | [9]; at 33.0 µM 34% | [9]; at 100.0 µM 37% | [10]; [17] 43% | [10]; [18] 49% | [10]; at 50.0 µM 51.2% | [11]; at 1.2 µM -1% | [11]; at 3.7 µM 4% | [11]; [17] -4% | [11]; at 11.0 µM 30% | [11]; at 33.0 µM 57% | [11]; [18] 51% | [11]; at 100.0 µM 58% | [12]; at 1.2 µM 0% | [12]; at 3.7 µM 7% | [12]; at 11.0 µM 39% | [12]; at 33.0 µM 64% | [12]; at 100.0 µM 61% | [13]; at 1.2 µM 0% | [13]; at 3.7 µM 10% | [13]; at 11.0 µM 37% | [13]; at 33.0 µM 68% | [13]; at 100.0 µM 69% | [14]; at 1.2 µM 2% | [14]; at 3.7 µM 16% | [14]; at 11.0 µM 61% | [15]; [17] -3% | [15]; [18] 65% | [16]; at 1.2 µM -8% | [16]; at 3.7 µM 4%

CC/C(=C(\c1ccccc1)c1ccc(OCC[N+](C)(C)C)cc1)c1ccccc1
active: [1]; at 11.0 µM 99% | [1]; at 33.0 µM 99% | [1]; at 100.0 µM 99% | [2]; at 11.0 µM 98% | [2]; at 33.0 µM 99% | [2]; at 100.0 µM 99% | [3]; at 11.0 µM 94% | [3]; at 33.0 µM 98% | [3]; at 100.0 µM 99% | [4]; at 11.0 µM 99% | [4]; at 33.0 µM 99% | [4]; at 100.0 µM 99% | [5]; at 3.7 µM 85% | [5]; [17] 70% | [5]; at 11.0 µM 97% | [5]; at 33.0 µM 98% | [5]; [18] 70% | [5]; at 50.0 µM 90% | [5]; at 100.0 µM 99% | [6]; at 11.0 µM 99% | [6]; at 33.0 µM 99% | [6]; at 50.0 µM 93% | [6]; at 100.0 µM 99% | [7]; at 3.7 µM 88% | [7]; at 11.0 µM 99% | [7]; at 33.0 µM 99% | [7]; at 100.0 µM 99% | [8]; [17] 74% | [8]; [18] 74% | [8]; at 50.0 µM 91.3% | [9]; at 11.0 µM 98% | [9]; at 33.0 µM 99% | [9]; at 100.0 µM 99% | [10]; at 50.0 µM 91% | [11]; at 11.0 µM 99% | [11]; at 33.0 µM 99% | [11]; at 50.0 µM 91.5% | [11]; at 100.0 µM 99% | [12]; at 11.0 µM 99% | [12]; at 33.0 µM 99% | [12]; at 100.0 µM 99% | [13]; at 3.7 µM 70% | [13]; at 11.0 µM 99% | [13]; at 33.0 µM 99% | [13]; at 100.0 µM 99% | [14]; at 11.0 µM 99% | [14]; at 33.0 µM 99% | [14]; at 100.0 µM 99% | [15]; at 50.0 µM 90.1% | [16]; at 3.7 µM 86% | [16]; at 11.0 µM 99% | [16]; at 33.0 µM 99% | [16]; at 100.0 µM 99%
inactive: [1]; at 1.2 µM 0% | [1]; at 3.7 µM 68% | [2]; at 1.2 µM -4% | [2]; at 3.7 µM 12% | [3]; at 1.2 µM 3% | [3]; at 3.7 µM 18% | [4]; at 1.2 µM -1% | [4]; at 3.7 µM 55% | [5]; at 1.2 µM 7% | [6]; at 1.2 µM -6% | [6]; at 3.7 µM 33% | [6]; [17] 31% | [6]; [18] 31% | [7]; at 1.2 µM 0% | [9]; at 1.2 µM -7% | [9]; at 3.7 µM 10% | [10]; [17] 21% | [10]; [18] 21% | [11]; at 1.2 µM -3% | [11]; at 3.7 µM 36% | [11]; [17] 22% | [11]; [18] 22% | [12]; at 1.2 µM -2% | [12]; at 3.7 µM 55% | [13]; at 1.2 µM -7% | [14]; at 1.2 µM -7% | [14]; at 3.7 µM 65% | [15]; [17] 27% | [15]; [18] 27% | [16]; at 1.2 µM 3%
